# Compounds with a hit are over-represented: about 8.3% of the library has one in this group of screens.
# RORgamma inh: inhibitors of mouse ROR gamma transcriptional activity | P51450 | Drosophila S2 Gal4-RORgamma UAS-luciferase reporter, 20 h | Potency, µM (top dose mostly 53.6 µM), without a hit: at the top dose activity change, negative = inhibition, usual class: inhibitors | actives 5.4% (n = 310,000); note: potency is the fitted concentration of half-maximal effect; % is set by controls: 0 for no effect and ±100 for the full control effect; nearly all actives have a fitted effect of over 60% in size
# Target sequence (P51450 whole entry, looked up, the tested form may be a part): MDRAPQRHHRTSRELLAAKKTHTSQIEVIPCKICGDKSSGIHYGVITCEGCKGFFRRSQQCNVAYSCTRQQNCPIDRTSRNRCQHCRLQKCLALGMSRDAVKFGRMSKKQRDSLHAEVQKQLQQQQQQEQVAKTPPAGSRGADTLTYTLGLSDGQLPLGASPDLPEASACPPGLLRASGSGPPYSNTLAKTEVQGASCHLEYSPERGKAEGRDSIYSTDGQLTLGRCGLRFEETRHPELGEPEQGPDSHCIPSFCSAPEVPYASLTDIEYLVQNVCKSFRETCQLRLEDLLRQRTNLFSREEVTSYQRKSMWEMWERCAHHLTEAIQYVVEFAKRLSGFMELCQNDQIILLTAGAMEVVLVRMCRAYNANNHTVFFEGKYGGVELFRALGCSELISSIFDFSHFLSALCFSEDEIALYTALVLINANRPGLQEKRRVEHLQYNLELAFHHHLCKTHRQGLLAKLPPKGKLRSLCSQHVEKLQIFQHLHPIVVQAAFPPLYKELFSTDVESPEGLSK
#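 A Gal4/UAS one-hybrid system in insect cells: metallothionein-promoter Gal4–ROR gamma fusion plus Photinus luciferase reporter. Copper sulfate 700 uM final, 20 hr ambient incubation, luminescent detection after 10 min with reagent.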
# SW480 rereplic: induces DNA re-replication in SW480 colon adenocarcinoma cells. Potency, µM (titrated, usually from 46.1 µM), inactives show top-dose re-replication activation, hits mostly activators. SW480 DNA re-replication, Hoechst DNA content imaging, 48 h. actives 1.8% (n = 340,000); note: potency is the fitted concentration of half-maximal effect; % of control where 0% means no effect; nearly all actives have a fitted effect of over 55% in size
#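 250 cells/well; 23 nL cpd via pin tool; 48 hr, 37 C, 5% CO2; Hoechst 40 min; imager read of total nuclear intensity, ex 405/em 500-530 nm.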
# BCR signal inh: inhibitors of chronic active B-cell receptor signaling | ABC-DLBCL IkBa-CBG/CBR reporter, luminescence ratio, 4 h | Potency, µM (titrated, usually from 46.1 µM), for the others: top-dose activity change, negative = inhibition, most hits filed as inhibitors | actives 0.05% (n = 340,000) | AID 493014; active = well fitted inhibition curve with a large enough effect in the signal ratio, with a control signal flat, not every such curve was filed as active; inconclusive = small, poorly fitted or top-dose-only effect, or effect the other way, or a change in a side signal; the % refers to the signal ratio;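 note: potency is the fitted concentration of half-maximal effect; plate controls were basal doxycycline-induced cells for no effect and cells given 10 µM MG132 for full effect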
#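 Doxycycline induced both beetle luciferases in TMD8 lymphoma cells; IKK-driven degradation limits the IkappaBalpha-fused green signal, while red luminescence normalises for cell number and nonspecific effects. Compounds tested up to 46 uM, 4 hrs.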
# MCF10A rerep: DNA re-replication induction in MCF 10a cells. MCF 10A DNA re-replication, Hoechst nuclear intensity, 48 h. Potency, µM (top dose mostly 46.1 µM), for inactives: at the top dose activity, positive = re-replication, hits mostly activators. actives 2.9% (n = 350,000); note: potency is the fitted concentration of half-maximal effect; % of control where 0% means no effect; nearly all actives have a fitted effect of over 50% in size
# VP16 counter: inhibits Gal4-VP16 luciferase reporter, ROR gamma counter-screen. Drosophila S2 Gal4-VP16 UAS-luciferase, luminescence, 20 h. Potency, µM (highest dose often 53.6 µM), without a hit: at the top dose activity, negative = inhibition, usual class: inhibitors. actives 3.5% (n = 310,000). AID 2546;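 note: Gal4-VP16 expression switched on by copper sulfate through the metallothionein promoter; potency is the fitted concentration of half-maximal effect; % is set by controls: 0 for no effect and ±100 for the full control effect; nearly all actives have a fitted effect of over 50% in size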
# Giardia killer: kills Giardia lamblia; Giardia lamblia trophozoite viability; activity change, % at 7.66 µM, hits read low; actives 0.15% (n = 340,000); AID 540267; in the data active = activity change below about -80%; inconclusive = between about -30% and that limit;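 note: parasites exposed to compound for two days anaerobically before the ATP read; % is set by controls: 0 for no effect and ±100 for the full control effect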
#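 Luminescent ATP signal served as the viability read-out, measured 15-30 min after adding ATP detection reagent to trophozoites that had been incubated with compounds for 48 hrs at 37 deg C anaerobically at 100 cells/well.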
# * = called active by the depositor; ? = inconclusive; / = no result given; [ ] = another dose, or the depositor's remark. Unless noted, calls come from the whole dose curve; as a rule, active = well fitted curve in the direction sought with a large enough effect; inconclusive = small, poorly fitted or top-dose-only effect, or another doubt; inactive = no such curve, though single readings can be large; an effect the other way counts as inactive or inconclusive.
SMILES,RORgamma inh,SW480 rereplic,BCR signal inh,MCF10A rerep,VP16 counter,Giardia killer
CC(C)(C)NC(=O)c1ccc2c(c1)N(CC(=O)N1CCCC1)C(=O)C(C)(C)O2,0.63µM*,10%,2%,?,16%,-6
CCOc1ccc(S(=O)(=O)N(C)CC(=O)N2CCCC2)cc1,/,-3%,2%,3%,/,-18
COc1ccc(OC(=O)C(C)N2C(=O)c3ccccc3C2=O)cc1 (stereo not drawn),-18%[1.91 µM],-5%,-2%,0%,-5%,23
Cc1ccc(NCC(=O)N/N=C\c2ccc([N+](=O)[O-])o2)cc1,?,-4%,-11%,5%,?,-106*
COC(=O)c1sccc1NC(=S)Nc1ccc(OC)cc1,6.3µM*,-1%,-9%,-1%,14µM*,-13
Cc1cc(C)c2c(c1)/C(=C/C(=O)c1ccc(Br)s1)C(=O)N2,18%,20%,?,?,8%,21
COc1cc(CC2COC(=O)C2(O)Cc2ccc(O)c(OC)c2)ccc1O (stereo not drawn),?,-2%,-16%,-1%,7.1µM*,8
Cc1ccc(NC(=O)CSc2nc3ccccc3c(=O)n2CCCN2CCCCC2)cc1Cl,?,-3%,-16%,23µM*,?,-5
COc1ccc(C(=O)C(CCC(CNC(C)(C)C)C(=O)c2ccc(OC)cc2)CNC(C)(C)C)cc1 (stereo not drawn),?,2.9µM*,?,5.8µM*,13µM*,14
Cc1cc(Br)ccc1OCC(=O)N(Cc1nc(-c2ccccc2)no1)C(C)C,?,?,-12%,18µM*,-15%,7
COc1ccc(CCNC(=O)Cc2ccc(OCc3ccccc3)c(OC)c2[N+](=O)[O-])cc1OCc1ccccc1,?,-6%,?,?,3.2µM*,-11
CC(NC(=O)CN(c1ccccc1F)S(C)(=O)=O)c1ccccc1 (stereo not drawn),-49%,-2%,1%,5%,-7%,1
Cc1nc2nc(CSc3ccc(Cl)cc3)cc(=O)n2[nH]1,-22%,-7%,?,4%,0%,-19
CN=C1NN=C(c2cc(C)n(-c3c(C)n(C)n(-c4ccccc4)c3=O)c2C)CS1,?,28%,3%,7%,?,-4
CC(C)C(=O)Nc1ccc(C(=O)N/N=C/c2cc(Br)cc(Br)c2O)cc1,?,2%,-4%,2%,?,-10
CN1/C(=C\C(=O)c2cccs2)C(C)(C)c2ccccc21,?,?,9%,4.1µM*,?,9
CN(O)/C=C1\C(=O)Nc2ccccc21,10%,11%,6%,-14%,-1%,-8
NS(=O)(=O)c1cccc(NC(=O)c2ccc(NS(=O)(=O)c3cccc([N+](=O)[O-])c3)cc2)c1,/,-2%,-7%,1%,/,26
CCOc1ccc(N=C2SCCCN2C(=O)c2c(CC)noc2C)cc1,-6%,-4%,0%,3%,-2%,-1
NC1=NC(c2ccccc2)=NC1(NC(=O)c1ccccc1)C(Cl)Cl (stereo not drawn),18%,-22%,-1%,-10%,1%,-1
CCOc1ccc2ccccc2c1C1NC(=S)N(C)C(C)=C1C(=O)OC (stereo not drawn),-4%,-8%,11%,8%,-6%,1
C=CC[N+](C)(C)CCN1C(=O)C2C(c3ccccc3)C=CC(c3ccccc3)C2C1=O (stereo not drawn),-4%,-19%,1%,0%,4%,-29
N/C(=N\NS(=O)(=O)c1ccccc1Cl)c1ccccn1,/,-13%,/,-3%,/,11
CCCSc1nc(=S)n(Cc2ccccc2)c(C)c1C(C)=O,14µM*,2%,?,2%,?,-17
Cc1ccc(NS(=O)(=O)c2ccc(Cl)c(C(=O)Nc3ccccc3-c3nc4ccccc4[nH]3)c2)cc1C,?,8.2µM*,?,5.2µM*,-9%,0
CC(/C=C/c1ccc(C)o1)=C\C(=O)O,20µM*,9%,15%,23µM*,?,3
Cc1cccc(C)c1OCC(O)Cn1c2ccccc2c2ccccc21 (stereo not drawn),?,?,10%,21µM*,-9%,9
O=C(Nc1ccc(Cl)cc1)N(Cc1nc2ccccc2c(=O)[nH]1)Cc1cccs1,?,-3%,?,?,?,-13

# Screening results from PubChem BioAssay.
